Consider 31 compounds from the supplement of paper PMC11738630.

Each structure is given as a SMILES string.

For the assay, the system named is Salmonella enterica serovar Typhimurium 14028s. Nature of the assay: approximate change in surviving CFU after surface colonization relative to water-only control (log10 CFU/mL change); higher = more surviving bacteria (less inhibition of surface colonization). As to conditions: not stated (Biolog proprietary concentration), surface: plastic 96-well plate, 20-24 h at 25 °C.

With `N[C@@H](Cc1c[nH]c2ccccc12)C(=O)O` [L-Tryptophan], for the setting “Biolog plate: PM3, Biolog well: B12”, the “approximate change in surviving CFU (log10)” value (from here on “approximate change … (log10)”) was -1.05.

Turning to `NC(=O)NCCC[C@H](N)C(=O)O` [L-Citrulline], the “approximate change … (log10)” value (Biolog plate: PM3, Biolog well: C10) turned out to be 0.665.

For `CN` [Methylamine], the “approximate change … (log10)” value (Biolog plate: PM3, Biolog well: D5) was -1.05.

For `CCCCCN` [N-Amylamine], under “Biolog plate: PM3, Biolog well: D6”, the “approximate change … (log10)” value was -0.708.

With `CCN` [Ethylamine], under “Biolog plate: PM3, Biolog well: D8”, the “approximate change … (log10)” value is -1.89.

`NCCO` [Ethanolamine]: the “approximate change … (log10)” value (Biolog plate: PM3, Biolog well: D9) was -0.408.

As to `NC=O` [Formamide], the “approximate change … (log10)” value (Biolog plate: PM3, Biolog well: E5) is -0.708.

With `CC(O)C(N)=O` (racemic) [D,L-Lactamide], the “approximate change … (log10)” value (Biolog plate: PM3, Biolog well: E7) was -1.78.

As for `N[C@@H]1C(O)O[C@H](CO)[C@@H](O)[C@@H]1O` (stereo partly drawn) [D-Mannosamine], the “approximate change … (log10)” value (Biolog plate: PM3, Biolog well: E10) was -1.09.

For `CCC(N)C(=O)O` (racemic) [D,L-a-Amino-N-Butyric Acid], the “approximate change … (log10)” value (Biolog plate: PM3, Biolog well: G7) was -0.644.

Consider `C[C@H](N)C(=O)N[C@@H](CC(=O)O)C(=O)O`, for which, under “Biolog plate: PM3, Biolog well: H1”, the “approximate change … (log10)” value is 0.58.

With `OC[C@H]1O[C@H](O)[C@H](O)[C@@H](O)[C@@H]1O` [a-D-Glucose], the “approximate change … (log10)” value (Biolog plate: PM1, Biolog well: C9) amounted to 2.34.

Regarding `CC(O)CO` (stereo unspecified) [1,2-Propanediol], the “approximate change … (log10)” value (Biolog plate: PM1, Biolog well: D4) was -0.3.

Consider `OC[C@H]1O[C@@H](O[C@@H]2[C@@H](CO)OC(O)(CO)[C@H]2O)[C@H](O)[C@@H](O)[C@H]1O` (mixture of isomers) [Lactulose], for which, under “Biolog plate: PM1, Biolog well: D10”, the “approximate change … (log10)” value was determined as 1.05.

Regarding `OCC(O)C(O)C(O)CO` (stereo unspecified) [Adonitol], the “approximate change … (log10)” value (Biolog plate: PM1, Biolog well: E9) was 1.37.

Take `COC(=O)C(C)=O` [Methyl Pyruvate]: where the note is “Biolog plate: PM1, Biolog well: G10”, the “approximate change … (log10)” value turned out to be 0.0644.

For `O=C(O)C[C@H](O)C(=O)O` [L-Malic Acid], under “Biolog plate: PM1, Biolog well: G12”, the “approximate change … (log10)” value stood at 1.01.

In the case of `O=C[C@H](O)[C@H](O)[C@@H](O)CO` [L-Lyxose], the “approximate change … (log10)” value (Biolog plate: PM1, Biolog well: H6) was -0.987.

For `NCCO` [2-Aminoethanol], where the note is “Biolog plate: PM1, Biolog well: H12”, the “approximate change … (log10)” value is 0.365.

As to `OC[C@H]1O[C@H](OC[C@H]2O[C@H](O[C@H]3[C@H](O)[C@@H](O)[C@@H](O)O[C@@H]3CO)[C@H](O)[C@@H](O)[C@@H]2O[C@H]2O[C@H](CO)[C@@H](O)[C@H](O)[C@H]2O)[C@H](O)[C@@H](O)[C@@H]1O` [Glycogen], the “approximate change … (log10)” value (Biolog plate: PM2, Biolog well: A8) is 0.944.

Take `OC[C@H]1O[C@@H](O[C@H]2[C@H](O)[C@@H](O)[C@H](O[C@H]3[C@H](O)[C@H](O)[C@H](O[C@@H]4[C@H](O)[C@H](O)[C@H](O)O[C@@H]4CO)O[C@@H]3CO)O[C@@H]2CO)[C@@H](O)[C@@H](O)[C@@H]1O` [Mannan]: under “Biolog plate: PM2, Biolog well: A11”, the “approximate change … (log10)” value was 0.837.

As for `O=C(O)[C@H]1O[C@@H](O)[C@H](O)[C@@H](O)[C@H]1O` [Pectin], the “approximate change … (log10)” value (Biolog plate: PM2, Biolog well: A12) is -0.343.

For `C[C@@H](O)[C@H](O)[C@H](O)[C@@H](O)C=O` [D-Fucose], the “approximate change … (log10)” value (Biolog plate: PM2, Biolog well: B11) is -0.408.

In the case of `OC[C@@H]1OC(O)[C@@H](O)[C@H](O)[C@H]1O` (stereo partly drawn) [L-Glucose], the “approximate change … (log10)” value (Biolog plate: PM2, Biolog well: C2) amounted to 1.22.

As to `CO[C@H]1O[C@H](CO)[C@@H](O)[C@H](O)[C@H]1O` [a-Methyl-D-Glucoside], where the note is “Biolog plate: PM2, Biolog well: C6”, the “approximate change … (log10)” value was 1.2.

Regarding `OCc1ccccc1O[C@@H]1O[C@H](CO)[C@@H](O)[C@H](O)[C@H]1O` [Salicin], under “Biolog plate: PM2, Biolog well: D2”, the “approximate change … (log10)” value was 0.0215.

Turning to `CC(=O)N[C@@H](CO)[C@@H](O)[C@H](O)[C@H](O)CO` [N-Acetyl-D-Glucosaminitol], the “approximate change … (log10)” value (Biolog plate: PM2, Biolog well: D9) worked out at 0.944.

Turning to `CCCCCCCCCC(=O)O` [Capric Acid], the “approximate change … (log10)” value (Biolog plate: PM2, Biolog well: E1) is -0.88.

Take `CCCCCC(=O)O` [Caproic Acid]: the “approximate change … (log10)” value (Biolog plate: PM2, Biolog well: E2) was -0.859.

Take `COC(=O)[C@@H](C)O` [D-Lactic Acid Methyl Ester]: the “approximate change … (log10)” value (Biolog plate: PM2, Biolog well: F1) is -0.15.

Take `C/C=C/C=C/C(=O)O` [Sorbic Acid]: the “approximate change … (log10)” value (Biolog plate: PM2, Biolog well: F9) was -2.68.
